# Assay results reported in PubChem BioAssay AID1159580 (chemical genetic matrix, 2015).
# Several values for one entry are separate records, joined by “and”; a condition that tells them apart may be missing. Identical values can stand only once. Among all 5,500 compounds or so, about 2,000 (36%) were called active. Not shown: some 18% with an inconclusive outcome. This is one part of the list. Unmarked numbers belong to inactive results. No stated cut-off is given here; in the data, active means normalized growth mostly below about 0.91 (no sharp cut-off); inconclusive means no clear call, values can overlap the other calls; inactive means mostly above about 0.92.
# Assay: chemical genetic growth profiling, strain panel (AID 1159580);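 further: tested at 20 µM; growth read once vehicle control cultures reached saturation at 30 °C; 1 = growth at the plate median or of vehicle wells; lower values mean less growth of the strain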
# Details: S. cerevisiae deletion strains, growth OD
structure (smiles),measurement,setting,value
COc1cc(C/C=C/c2ccccc2)c(OC)cc1O,normalized growth,"locus YAL013W, strain DEP1, active compounds read low",0.989
same,normalized growth,"locus YAL021C, strain ccr4, active compounds read low",0.901 (active)
same,normalized growth,"locus YAL026C, strain drs2, active compounds read low",0.936
same,normalized growth,"locus YAL030W, strain snc1, active compounds read low",0.956
same,normalized growth,"locus YBL061C, strain skt5, active compounds read low",0.964
same,normalized growth,"locus YBR009C, strain hhf1, active compounds read low",0.969
same,normalized growth,"locus YBR021W, strain FUR4, active compounds read low",1.04
same,normalized growth,"locus YBR023C, strain chs3, active compounds read low",0.95
same,normalized growth,"locus YBR171W, strain sec66, active compounds read low",0.962
same,normalized growth,"locus YBR229C, strain ROT2, active compounds read low",0.979
same,normalized growth,"locus YBR231C, strain swc5, active compounds read low",0.942
same,normalized growth,"locus YBR279W, strain paf1, active compounds read low",0.95
same,normalized growth,"locus YCL011C, strain gbp2, active compounds read low",0.936
same,normalized growth,"locus YCL016C, strain dcc1, active compounds read low",0.944
same,normalized growth,"locus YCL029C, strain bik1, active compounds read low",0.962
same,normalized growth,"locus YCL061C, strain MRC1, active compounds read low",0.967
same,normalized growth,"locus YCL069W, strain vba3, active compounds read low",0.98
same,normalized growth,"locus YCR088W, strain abp1, active compounds read low",0.958
same,normalized growth,"locus YDL005C, strain med2, active compounds read low",0.948
same,normalized growth,"locus YDL035C, strain GPR1, active compounds read low",1.04
same,normalized growth,"locus YDL040C, strain nat1, active compounds read low",0.973
same,normalized growth,"locus YDL074C, strain BRE1, active compounds read low",1.01
same,normalized growth,"locus YDL101C, strain DUN1, active compounds read low",0.951
same,normalized growth,"locus YDL185W, strain tfp1, active compounds read low",0.932
same,normalized growth,"locus YDL192W, strain arf1, active compounds read low",0.982
same,normalized growth,"locus YDR001C, strain nth1, active compounds read low",0.966
same,normalized growth,"locus YDR069C, strain doa4, active compounds read low",0.943
same,normalized growth,"locus YDR101C, strain arx1, active compounds read low",1.03
same,normalized growth,"locus YDR137W, strain rgp1, active compounds read low",0.939
same,normalized growth,"locus YDR159W, strain sac3, active compounds read low",1
same,normalized growth,"locus YDR162C, strain NBP2, active compounds read low",0.993
same,normalized growth,"locus YDR195W, strain ref2",1
same,normalized growth,"locus YDR297W, strain sur2, active compounds read low",0.955
same,normalized growth,"locus YDR318W, strain mcm21, active compounds read low",0.989
same,normalized growth,"locus YDR334W, strain swr1, active compounds read low",0.941
same,normalized growth,"locus YDR335W, strain msn5, active compounds read low",0.95
same,normalized growth,"locus YDR388W, active compounds read low",0.947
same,normalized growth,"locus YDR392W, strain spt3, active compounds read low",0.721 (active)
same,normalized growth,"locus YDR502C, strain sam2, active compounds read low",0.964
same,normalized growth,"locus YEL003W, strain gim4, active compounds read low",0.959
same,normalized growth,"locus YEL037C, strain rad23, active compounds read low",0.958
same,normalized growth,"locus YEL061C, strain CIN8 (second series), active compounds read low",0.96
same,normalized growth,"locus YEL061C, strain CIN8, active compounds read low",0.968
same,normalized growth,"locus YER015W, strain faa2, active compounds read low",0.935
same,normalized growth,"locus YER016W, strain bim1, active compounds read low",0.961
same,normalized growth,"locus YER110C, active compounds read low",0.924
same,normalized growth,"locus YER111C, strain swi4, active compounds read low",0.978
same,normalized growth,"locus YER155C, strain BEM2 (second series), active compounds read low",0.915
same,normalized growth,"locus YER155C, strain BEM2, active compounds read low",0.96
same,normalized growth,"locus YER167W, strain BCK2, active compounds read low",0.968
same,normalized growth,"locus YFR010W, strain ubp6, active compounds read low",0.944
same,normalized growth,"locus YGL078C, strain dbp3, active compounds read low",0.994
same,normalized growth,"locus YGL086W, strain mad1, active compounds read low",0.986
same,normalized growth,"locus YGL167C, strain pmr1, active compounds read low",0.943
same,normalized growth,"locus YGL173C, strain kem1, active compounds read low",0.977
same,normalized growth,"locus YGL227W, strain vid30, active compounds read low",0.973
same,normalized growth,"locus YGL240W, strain doc1, active compounds read low",0.939
same,normalized growth,"locus YGL248W, strain PDE1, active compounds read low",0.967
same,normalized growth,"locus YGL253W, strain hxk2, active compounds read low",0.971
same,normalized growth,"locus YGR078C, strain PAC10, active compounds read low",0.964
same,normalized growth,"locus YGR135W, strain pre9, active compounds read low",0.95
same,normalized growth,"locus YGR229C, strain SMI1, active compounds read low",1.01
same,normalized growth,"locus YGR252W, strain gcn5, active compounds read low",1.1
same,normalized growth,"locus YHR013C, strain ard1, active compounds read low",0.926
same,normalized growth,"locus YHR027C, strain rpn1, active compounds read low",0.945
same,normalized growth,"locus YHR030C, strain SLT2, active compounds read low",0.963 and 1.06
same,normalized growth,"locus YHR079C, strain IRE1 (second series), active compounds read low",0.968
same,normalized growth,"locus YHR079C, strain IRE1, active compounds read low",1.04
same,normalized growth,"locus YHR094C, strain hxt1, active compounds read low",0.961
same,normalized growth,"locus YHR129C, strain ARP1, active compounds read low",0.966
same,normalized growth,"locus YHR142W, strain chs7, active compounds read low",0.919
same,normalized growth,"locus YHR200W, strain rpn10, active compounds read low",0.983
same,normalized growth,"locus YIL066C, strain RNR3, active compounds read low",0.971
same,normalized growth,"locus YIL073C, strain SPO22, active compounds read low",0.938
same,normalized growth,"locus YIL125W, strain kgd1, active compounds read low",0.979
same,normalized growth,"locus YIR030C, strain dcg1, active compounds read low",0.956
same,normalized growth,"locus YJL092W, strain hpr5, active compounds read low",0.957
same,normalized growth,"locus YJL095W, strain BCK1 (second series), active compounds read low",0.95
same,normalized growth,"locus YJL095W, strain BCK1, active compounds read low",0.935 and 1.06
same,normalized growth,"locus YJL115W, strain asf1, active compounds read low",0.939
same,normalized growth,"locus YJL129C, strain trk1, active compounds read low",0.949
same,normalized growth,"locus YJL134W, strain LCB3, active compounds read low",0.964
same,normalized growth,"locus YJL154C, strain vps35, active compounds read low",0.959
same,normalized growth,"locus YJL164C, strain tpk1, active compounds read low",0.929
same,normalized growth,"locus YJL166W, strain qcr8, active compounds read low",0.955
same,normalized growth,"locus YJL168C, strain set2, active compounds read low",0.965
same,normalized growth,"locus YJL187C, strain SWE1 (second series), active compounds read low",0.967
same,normalized growth,"locus YJL187C, strain SWE1, active compounds read low",0.954
same,normalized growth,"locus YJR043C, strain POL32, active compounds read low",1.08
